Source: PubChem BioAssay (several laboratories)
Only some compounds are listed: those with a hit (about 4.1% of all), similar ones and a draw of the others.
NALP1 yeast inh: blocks the NALP1 inflammasome reconstituted in yeast. S. cerevisiae NALP1/ASC/caspase-1 growth, X-gal OD620, 72 h. inhibition, % at 10 µM. actives 0.61% (n = 280,000). AID 2071; in the data active = inhibition mostly above about 24%, no sharp cut-off; inactive = mostly below about 32%
tim10-1 inh: tim10-1 yeast growth inhibition; inhibition, % at 20 µM; AID 463190; actives 2.2% (n = 330,000); S. cerevisiae tim10-1 ts strain growth, BacTiter-Glo, 24 h;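 active = inhibition of at least 40%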;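 also: mutant grown at 25 °C; 0% = DMSO wells with yeast and 100% = wells holding no yeast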
TIM10 inh: TIM10 yeast growth inhibition; inhibition, % at 10 µM; S. cerevisiae TIM10 strain growth, BacTiter-Glo luminescence, 24 h; actives 1.4% (n = 330,000);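 active = inhibition of 40% or more at the single tested concentration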;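 also: wild-type TIM10 isogenic control strain grown at permissive 25 °C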
NLRP3 yeast inh: blocks the NALP3 inflammasome reconstituted in yeast. Yeast reconstituted NLRP3/ASC/caspase-1, beta-gal luminescence, 24 h. inhibition, % at 10 µM. actives 0.39% (n = 330,000). AID 2825;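 active = inhibition of 50% or more; inactive = inhibition below 50%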;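 also: plate controls were induced DMSO wells for no effect and uninduced yeast grown without galactose for full effect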
PfHsp90 yeast 2: reduces growth (ATP signal) of yeast expressing P. falciparum Hsp90 | inhibition, % at 9.4 µM | actives 0.32% (n = 310,000) | AID 504621 | S. cerevisiae expressing PfHsp90, BacTiter-Glo ATP, 48 h; yeast lacking PDR1 and PDR3 efflux regulators;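 active = every replicate shows inhibition above about 80%, whatever the replicate mean, limit read from the data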;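 also: 0% = DMSO neutral controls and 100% = 20 µM radicicol positive controls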
tim23-1 inh: inhibits growth of tim23-1 mutant yeast. S. cerevisiae tim23-1 growth, BacTiter-Glo luminescence, 24 h. inhibition, % at 20 µM. actives 1.3% (n = 330,000). AID 463212;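 active = growth inhibition of the mutant yeast at or above 50%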;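 also: temperature-sensitive mutant grown at 25 °C; plate controls were DMSO-treated mutant yeast for no effect and medium wells lacking yeast for full effect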
tim10-1 confirm: tim10-1 yeast growth inhibition, confirmed; AID 463213; actives 56% (n = 7,400); shares compounds with tim10-1 inh; S. cerevisiae tim10-1 ts strain growth, BacTiter-Glo, 24 h; inhibition, % at 20 µM;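 active = inhibition of yeast growth at or above a set limit in either of two repeat tests at 20 µM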;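 also: tim10-1 mutant grown at permissive 25 °C to find synthetic lethal compounds; 0% = DMSO yeast wells and 100% = medium wells without yeast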
Active calls of the source: *; ! = not confirmed by another sample.

O=C(NCc1ccncc1)c1cccc(S(=O)(=O)NCc2ccccc2)c1 was read as NALP1 yeast inh 18, tim10-1 inh -14, TIM10 inh -2, NLRP3 yeast inh 22, PfHsp90 yeast 2 7 and tim23-1 inh -11.
For Cc1ccnc(SCCn2c(N3CC(C)CC(C)C3)nc3c2c(=O)n(C)c(=O)n3C)n1 (stereo not drawn) the results were NALP1 yeast inh -1, tim10-1 inh 44*, TIM10 inh 27, NLRP3 yeast inh 9, PfHsp90 yeast 2 -14, tim23-1 inh 42 and tim10-1 confirm 30.
Screening N/C(=N\OC(=O)c1ccc(Cl)c([N+](=O)[O-])c1)c1ccccn1 returned NALP1 yeast inh 5, tim10-1 inh 29, TIM10 inh -12, NLRP3 yeast inh 10, PfHsp90 yeast 2 2 and tim23-1 inh 14.
O=c1c2ccccc2nnn1CSc1ccc2c(c1)OCCO2 was read as NALP1 yeast inh -10, tim10-1 inh 42*, TIM10 inh 21, NLRP3 yeast inh 27, PfHsp90 yeast 2 62, tim23-1 inh 40 and tim10-1 confirm 35*.
For Cc1nc([N+](=O)[O-])c(Sc2nc3ccccc3[nH]2)n1Cc1ccccc1 the results were NALP1 yeast inh 12, tim10-1 inh 44*, TIM10 inh 4, NLRP3 yeast inh 3, PfHsp90 yeast 2 10, tim23-1 inh 23 and tim10-1 confirm 22.
`CC(C)(C)OC(=O)C[C@H]1C/C=C\C[C@H](CC(=O)NCCO)C(=O)NC[C@H](c2ccccc2)OC1=O` gave tim10-1 inh -8, TIM10 inh -2, NLRP3 yeast inh 22, PfHsp90 yeast 2 -2 and tim23-1 inh 0.
For CN1CCN(Cc2cc(COCc3ccccc3)c3cccnc3c2O)CC1 the results were NALP1 yeast inh 9, tim10-1 inh 47*, TIM10 inh 9, NLRP3 yeast inh 30, PfHsp90 yeast 2 18, tim23-1 inh 10 and tim10-1 confirm 25.
Screening O=C(Cn1c2ccc(F)cc2c2nc3n(c(=O)c21)CCS3)Nc1ccccc1C(F)(F)F returned NALP1 yeast inh 8, tim10-1 inh 36, TIM10 inh 7, NLRP3 yeast inh 5, PfHsp90 yeast 2 -27 and tim23-1 inh 1.
Cc1ccc(C)c(NS(=O)(=O)c2ccc(-c3coc(C)n3)cc2)c1 was read as NALP1 yeast inh 7, tim10-1 inh 41*, TIM10 inh 10, NLRP3 yeast inh 9, PfHsp90 yeast 2 18, tim23-1 inh 42 and tim10-1 confirm 24.
For C[C@]12CCC(=O)C[C@@H]1CC[C@@H]1[C@@H]2CC[C@]2(C)C=CC[C@@H]12 the results were NALP1 yeast inh 18, tim10-1 inh 52*, TIM10 inh 10, NLRP3 yeast inh 42, PfHsp90 yeast 2 7, tim23-1 inh 33 and tim10-1 confirm 70*.
Screening Cc1ccc(C)c2c1N(Cc1ccccc1)C(=O)C21OCCO1 returned NALP1 yeast inh 15, tim10-1 inh -4, TIM10 inh 0, NLRP3 yeast inh -4, PfHsp90 yeast 2 -5 and tim23-1 inh 2.
For COc1cc(C)c(NC(=S)Nc2ccc(Cl)c(Cl)c2)cc1OC the results were NALP1 yeast inh 11, tim10-1 inh 45*, TIM10 inh 26, NLRP3 yeast inh -6, PfHsp90 yeast 2 -8, tim23-1 inh 34 and tim10-1 confirm 23.
Screening O=C(CSc1ccc([N+](=O)[O-])cn1)Nc1ccc2c(c1)OCO2 returned NALP1 yeast inh 6, tim10-1 inh -7, TIM10 inh 0, NLRP3 yeast inh 27, PfHsp90 yeast 2 16 and tim23-1 inh 5.
`Oc1ccccc1-c1nc(NCc2cccnc2)c2ccccc2n1` gave NALP1 yeast inh 0, tim10-1 inh 49*, TIM10 inh 27, NLRP3 yeast inh 15, PfHsp90 yeast 2 -10, tim23-1 inh 46 and tim10-1 confirm 57*.
Screening Cc1ccc(Cl)cc1NC(=O)COC(=O)C12CC3CC(CC(C3)C1)C2 returned NALP1 yeast inh 11, tim10-1 inh 47*!, TIM10 inh 40, NLRP3 yeast inh 9, PfHsp90 yeast 2 -11, tim23-1 inh 23 and tim10-1 confirm 33*.
NC(=O)COC(=O)c1ccc(Cl)c(S(=O)(=O)N(Cc2ccccc2)c2ccc(Cl)cc2)c1 was read as NALP1 yeast inh 39, tim10-1 inh 41*, TIM10 inh 8, NLRP3 yeast inh 16, PfHsp90 yeast 2 -19, tim23-1 inh 28 and tim10-1 confirm 32*.
Screening O=C(NC(=S)Nc1ccccc1N1CCCCC1)c1ccc(-c2cccc([N+](=O)[O-])c2)o1 returned NALP1 yeast inh -8, tim10-1 inh 41*, TIM10 inh 16, NLRP3 yeast inh 2, PfHsp90 yeast 2 -17, tim23-1 inh 17 and tim10-1 confirm 6.
`O=c1[nH]c(CN2CCN(S(=O)(=O)c3ccc(Cl)cc3)CC2)nc2cc(Cl)ccc12` gave NALP1 yeast inh 24, tim10-1 inh 48*, TIM10 inh 23, NLRP3 yeast inh 31, PfHsp90 yeast 2 3, tim23-1 inh 38 and tim10-1 confirm 31*.
Screening CCn1c(-c2cc(-c3cccc(OC)c3)nc3ccccc23)n[nH]c1=S returned NALP1 yeast inh 25, tim10-1 inh 43*, TIM10 inh 37, NLRP3 yeast inh 33, tim23-1 inh 39 and tim10-1 confirm 23.
For Cc1cccc2c1N(CCOc1ccc(C(C)(C)C)cc1)C(=O)C2=O the results were NALP1 yeast inh 28, tim10-1 inh 46*, TIM10 inh 28, NLRP3 yeast inh 13, PfHsp90 yeast 2 -25, tim23-1 inh 43 and tim10-1 confirm 33*.
COc1ccc(CNC(=O)C(C)OC(=O)CO/N=C(\C)c2ccc3c(c2)OCO3)cc1 (stereo not drawn) was read as tim10-1 inh 10, TIM10 inh -10, NLRP3 yeast inh 1, PfHsp90 yeast 2 13 and tim23-1 inh 22.
For COC(=O)c1cccc2c1-c1ccccc1/C2=N\NC(N)=O the results were NALP1 yeast inh 22, tim10-1 inh 40*, TIM10 inh 23, NLRP3 yeast inh 13, PfHsp90 yeast 2 -15, tim23-1 inh 12 and tim10-1 confirm 12.
`COc1ccc(-c2cc3nc(-c4ccccc4)cc(N4CCC(O)CC4)n3n2)cc1` gave NALP1 yeast inh -3, tim10-1 inh 40*, TIM10 inh 33, NLRP3 yeast inh 24, PfHsp90 yeast 2 31, tim23-1 inh 49 and tim10-1 confirm 24.
For O=C(COC(=O)c1n[nH]c(=O)c2ccccc12)Nc1ccccc1 the results were tim10-1 inh 6, TIM10 inh 8, NLRP3 yeast inh 0, PfHsp90 yeast 2 4 and tim23-1 inh 8.
O=C(Nc1ccccc1N1CCN(C(=O)c2ccc(Cl)cc2)CC1)c1ccc([N+](=O)[O-])o1 was read as NALP1 yeast inh 11, tim10-1 inh 44*, TIM10 inh 11, NLRP3 yeast inh 27, PfHsp90 yeast 2 -8, tim23-1 inh 30 and tim10-1 confirm 24.
Screening Cc1ccc(NC(=O)CCSc2nnc(C)s2)cc1 returned NALP1 yeast inh -83, tim10-1 inh 9, TIM10 inh -4, NLRP3 yeast inh 14 and tim23-1 inh -14.
